D2 ag-1: activates the human D2 dopamine receptor; activation, % (no concentration beside the values); DiscoveRx PathHunter D2 beta-arrestin, luminescence, 90 min; 100% = 57 uM dopamine signal; 360,000 tested, 0.084% active; AID 624465; in the data active means activation above about 40%; inconclusive means between about 15% and that limit
Target sequence (P14416 whole entry, looked up): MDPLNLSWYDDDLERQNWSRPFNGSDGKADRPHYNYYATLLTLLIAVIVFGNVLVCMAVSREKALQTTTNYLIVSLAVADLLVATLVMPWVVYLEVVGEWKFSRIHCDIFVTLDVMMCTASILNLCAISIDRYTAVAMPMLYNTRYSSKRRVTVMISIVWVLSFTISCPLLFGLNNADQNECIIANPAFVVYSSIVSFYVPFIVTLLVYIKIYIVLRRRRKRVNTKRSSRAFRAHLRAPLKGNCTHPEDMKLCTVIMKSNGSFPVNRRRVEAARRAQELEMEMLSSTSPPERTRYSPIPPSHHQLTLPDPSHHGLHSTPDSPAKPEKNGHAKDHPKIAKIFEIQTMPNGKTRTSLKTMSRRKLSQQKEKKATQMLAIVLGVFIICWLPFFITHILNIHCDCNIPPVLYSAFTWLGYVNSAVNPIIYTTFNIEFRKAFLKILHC
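Agonist mode: compounds alone added to overnight-plated D2 PathHunter cells for 90 min at 37 C, with 57 uM final dopamine (EC100) defining full response. Beta-arrestin recruitment detected by chemiluminescent reagent, read after 1 h at ambient temperature.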
D2 ag-2: D2 dopamine receptor (human) agonism; P14416; activation, % at 2 µM; 340,000 tested, 0.53% active; HEK293 T-REx D2 cells, calcium flux agonist mode; AID 485358;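 active means activation over 3 SD above normal in the single-dose calcium agonist read, cut at about 30% in these data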
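Calcium-flux readout, 1 cycle/sec over 180 s following compound pin transfer, in inducible HEK293 Trex D2 cells (force-coupled); dopamine controls included. Positive calcium responses during this window marked compounds as potential agonists.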
D2 PAM-1: positive allosteric modulators of human D2 dopamine receptor; P14416; DiscoveRx D2 beta-arrestin cells, luminescence, 90 min; 100% = 57 uM dopamine signal; potentiation, % (test concentration not listed); 360,000 tested, 0.23% active; AID 624464; in the data active means potentiation above about 50%; inconclusive means mostly about 30% to 49%
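PathHunter beta-arrestin assay in DiscoveRx D2 cells. Compounds were added with an EC20 of dopamine (50 nM final) for 90 min at 37 deg C. Luminescence was read 1 h after detection reagent, with 57 uM dopamine as the EC100 control.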
D2 antagonist: D2 dopamine receptor (human) antagonism. P14416. HEK293 TREx D2 cells, calcium flux, dopamine EC80. inhibition, % at 10 µM. 340,000 tested, 2% active; in the data active means inhibition above about 30%; inactive means below that, where a call was filed
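In this primary screen, negative modulation is detected by tracking calcium flux after an EC80 dopamine challenge in inducible HEK293 T-REx D2 cells preexposed to test compound for 180 s.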
D2 PAM-2: positively modulates the human D2 dopamine receptor allosterically | P14416 | HEK293 T-REx D2, calcium flux, EC20 dopamine potentiation | potentiation, % at 10 µM | 340,000 tested, 0.34% active | AID 485347;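 active means potentiation over 3 SD above the plate norm, cut at about 30% in these data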
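Tetracycline-induced HEK293 T-REx cells force-coupled to calcium signalling expressed D2; compounds were pin-added after a 10 s baseline, read kinetically 180 s, then an EC20 dopamine challenge followed with a further 180 s calcium read.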
D3 ag: D3 receptor agonism confirmed, beta-arrestin readout; DiscoveRx D3 beta-arrestin cells, luminescence, 90 min; shares compounds with D2 ag-2; 2,300 tested, 4% active; Potency, µM (titrated, usually from 76.9 µM), hits mostly activators; further: nearly all actives have a fitted effect of over 70% in size
D2 ag-3: activates human D2 dopamine receptor in D3 counterscreen | shares compounds with D2 ag-2 | DiscoveRx PathHunter D2 beta-arrestin, luminescence, 90 min; response scale: percent relative to full dopamine signal | Potency, µM (doses to about 76.9 µM), actives largely listed as activators | AID 720507 | 2,300 tested, 5.9% active; further: nearly all actives have a fitted effect of over 70% in size
Of the large screens only hits and unclear results are named; the others gave an inactive call (follow-up assays come after a bar, where shown). Shown are actives, neighbours in structure and some others; about 2.4% of the full set was active somewhere. Unless noted, the call rests on the fitted dose curve; in most records, active means well fitted activation curve with a large enough effect; inconclusive means small, poorly fitted or top-dose-only effect; inactive means flat fitted curve, though single readings scatter.

CSCCC(NC(=O)c1ccccc1)C(=O)NCCCSc1ccccc1 (configuration not stated)	none | D3 ag inactive | D2 ag-3 inactive
O=c1[nH]c(-c2ccco2)nc2sc3c(c12)CCCC3	D2 ag-2 52 | D3 ag inactive | D2 ag-3 inactive
COc1cc(OC)cc(C(=O)NCCSC2CCCCC2)c1	none
c1cnc(N2CCN(Cc3ccc4c(c3)OCO4)CC2)cn1	D2 ag-1 44, D2 ag-2 80, D2 PAM-1 inconclusive, D2 antagonist 90 | D3 ag inconclusive | D2 ag-3 inconclusive
CCCNC(=O)C1CCN(S(=O)(=O)c2ccc3c(c2)CCCN3C(C)=O)CC1	none (no result: D2 ag-1, D2 PAM-1, D2 antagonist)
CC1CCC(C(=O)NC(C(=O)OCC(=O)c2ccc(Br)cc2)C(C)C)CC1 (configuration not stated)	none (no result: D2 ag-1, D2 PAM-1, D2 antagonist)
CCOC(=O)c1[nH]c(C)c(CCC(=O)N2CCN(c3cc(C)ccc3C)CC2)c1C	none (no result: D2 ag-1, D2 PAM-1, D2 antagonist)
Cc1ccc(CSC2=Nc3ccccc3C3=NC(CC(=O)NC4CCCCC4)C(=O)N23)cc1 (configuration not stated)	none (no result: D2 ag-1, D2 PAM-1, D2 antagonist)
CC(=O)N1c2ccccc2C(=O)C1N1CCN(c2cccc(C)c2C)CC1 (configuration not stated)	none (no result: D2 ag-1, D2 ag-2, D2 PAM-1, D2 antagonist)
CCCc1cnc2c(c1SCC(=O)Nc1ccc(C)c(Cl)c1)c(=O)n(C)c(=O)n2C	none (no result: D2 ag-1, D2 PAM-1, D2 antagonist)
Nc1cc(=O)nc(SCC(=O)N2CCN(c3ccccc3)CC2)n1-c1ccc(F)cc1	none | D3 ag inactive | D2 ag-3 inactive
c1ccc2sc(SCSc3nc4ccccc4s3)nc2c1	D2 ag-2 32 | D3 ag inactive | D2 ag-3 inconclusive
O=C(O)/C=C/C(=O)NCCCc1ccccc1	none | D3 ag inactive | D2 ag-3 inactive
Cc1[nH]c2ccccc2c1/C=N/NC(=O)c1cccc(F)c1	none
CC(C)(C)C(=O)OCc1cc(=O)n2nc(C3CC3)sc2n1	none (no result: D2 ag-1, D2 ag-2, D2 PAM-1, D2 antagonist)
O=C(COc1coc(CN2CCN(c3ccccc3F)CC2)cc1=O)Nc1ccccc1	none (no result: D2 ag-2, D2 antagonist, D2 PAM-2)
COc1ccc(CN2CCN(c3ccccn3)CC2)cc1OCc1ccccc1	D2 ag-1 inconclusive, D2 ag-2 72, D2 antagonist 87 | D3 ag inactive | D2 ag-3 inconclusive
COc1cccc(-n2c(N)cc(=O)nc2SCC(=O)N2CCN(c3ccccc3)CC2)c1	none | D3 ag inactive | D2 ag-3 inactive
CCN1CCN(Cc2c(O)ccc3oc(C)c(C(=O)Nc4cccc(C(F)(F)F)c4)c23)CC1	none (no result: D2 ag-1, D2 PAM-1, D2 antagonist)
N#CCCN(C(=O)COC(=O)COc1ccccc1Cc1ccccc1)c1ccccc1	none | D3 ag inactive | D2 ag-3 inactive
O=C(CN1CCN(c2ccccn2)CC1)N1CC(O)CO1 (configuration not stated)	none | D3 ag inactive | D2 ag-3 inactive
CCOC(=O)N1CCN(Cc2ccc(OCC(O)CN3CCCCC3)cc2)CC1 (configuration not stated)	D2 ag-1 inconclusive, D2 ag-2 62.9, D2 antagonist 50.9 | D3 ag inactive | D2 ag-3 inconclusive
O=c1[nH]cnc2sc3c(c12)CCN(Cc1ccccc1)C3	D2 ag-1 inconclusive, D2 ag-2 62.4 | D3 ag inactive | D2 ag-3 inactive
CCC(C)NC(=O)C1CCN(C(=O)c2ccc(-n3ccc4ccccc43)s2)CC1 (configuration not stated)	none (no result: D2 ag-1, D2 PAM-1, D2 antagonist)
CCCCn1c(SCC(=O)c2ccc(OC)c(OC)c2)nc2cc(S(N)(=O)=O)ccc21	none
O=C(COc1ccc(F)cc1)Nc1ccccc1C(=O)OCc1cc(=O)n2nc(C3CC3)sc2n1	none (no result: D2 ag-1, D2 PAM-1, D2 antagonist)
Cc1ccsc1C(=O)NNC(=O)c1ccncc1	none | D3 ag inactive | D2 ag-3 inactive
Cc1c(Cl)cccc1NC(=O)CSC(C)c1nc2ccccc2c(=O)[nH]1 (configuration not stated)	none | D3 ag inactive | D2 ag-3 inactive

Screening data from PubChem.
